From PubChem BioAssay AID743291 (Broad Institute, 2014)
Entries with a potency or affinity are not part of this list. Calls of active or inactive are those of the source.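 Rule for the calls: active = signal drop with fitted half-maximal dose at most twice the top valid dose, active in every repeat; inconclusive = repeats disagree, or flat partial inhibition, or poor fit; inactive = inactive in every repeat, including opposite effects.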

Target: Caspase-3 (Homo sapiens) (UniProt P42574)
Experiment: human caspase-3 protease activity blockade – biochemical, fluorescence, cherry-picked samples, selectivity assay for caspase-6 allosteric inhibitor project, dose response (AID 743291)

Caspase-3 (Homo sapiens), sequence (P42574 whole entry, looked up): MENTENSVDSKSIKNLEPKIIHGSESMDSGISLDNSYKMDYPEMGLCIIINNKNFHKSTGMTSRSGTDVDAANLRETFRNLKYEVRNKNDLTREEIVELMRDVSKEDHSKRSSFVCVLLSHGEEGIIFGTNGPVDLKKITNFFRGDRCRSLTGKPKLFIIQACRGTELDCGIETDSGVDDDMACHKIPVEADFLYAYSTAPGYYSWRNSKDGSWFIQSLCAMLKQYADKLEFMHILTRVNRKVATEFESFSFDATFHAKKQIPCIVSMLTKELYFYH

## CN1CCc2cc3c(c4c2C1Cc1ccccc1-4)OCO3 (stereo unspecified)
  outcome: inactive
